Data as given in PubChem BioAssay (NCATS).
Where “and” joins values, the source holds several entries; their conditions need not be identical. Equal entries are not always repeated. Records with an inconclusive call do not appear. Calls of active or inactive are those of the source. Calls come from the whole dose curve; as a rule, active = well fitted curve in the direction sought with a large enough effect; inconclusive = small, poorly fitted or top-dose-only effect, or another doubt; inactive = no such curve, though single readings can be large; an effect the other way counts as inactive or inconclusive.

Tests used:
[1] = Cell Viability - N2a (AID 540); conditions: N2a mouse neuroblastoma cell viability; activity change, negative = cytotoxicity: at 92.2 µM (top of the series);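 note: cells exposed to compound for 40 h at 37 °C; plate controls were DMSO alone for no effect and tamoxifen control for full effect; nearly all actives have a fitted effect of over 45% in size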
Method in brief: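 First, 1500 N2a cells per well incubate 5 hr at 37 °C; next, compounds are added and incubated 40 hr at 37 °C; finally CellTiter-Glo is added and luminescence read after 20 min, with AC50 derived by Hill modeling.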

[2] = Cell Viability - Renal Proximal Tubule (AID 545);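 note: cells exposed to compound for 40 hours; nearly all actives have a fitted effect of over 40% in size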
Method in brief: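 Primary rat renal proximal tubule cells (1000/well) were treated with compounds for 40 hr at 37 °C in complete medium. Intracellular ATP was measured by CellTiter-Glo luminescence, and AC50 values came from Hill-equation fits of concentration-response data.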

[3] = Cellular Toxicity (caspase-3) NIH 3T3 (AID 666);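 note: caspase signal read after 16 h compound exposure; 0% = DMSO basal and 100% = 100 µM tamoxifen stimulation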
Method in brief: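 Concentration-response qHTS in NIH 3T3 mouse fibroblasts scores caspase-3/7 activation as rising luminescence after 16 hr compound exposure. Signals are scaled between DMSO-only and 100 uM tamoxifen.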

[4] = Cellular Toxicity (caspase-3) Renal Proximal Tubule (AID 667);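 note: cells exposed to compound for 16 hours at 37 °C before detection; 0% = DMSO basal and 100% = 10 µM staurosporine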
Method in brief: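 Primary rat proximal tubule cells, 1000/well, 5 h plating at 37 °C, then compound 16 h at 37 °C. Caspase-Glo 3/7 reagent, 1 h RT, luminescence. Normalized to DMSO (basal) and 10 uM staurosporine (100%); Hill-fit AC50.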

[5] = Cell Viability - LYMP1-003 - Assay at 24 hr (AID 963);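 note: plate controls were DMSO only for no effect and tetraoctylammonium bromide positive control for full effect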
Method in brief: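 Acute toxicity in LYMP1-003 lymphoblastoid cells: 24 hr compound treatment at 37 C, ATP measured with CellTiter-Glo after 30 min at room temperature. AC50 derived by fitting the Hill equation to qHTS titrations.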

[6] = Cell Viability - LYMP1-003 - Assay at 40 hr (AID 964); note: % is set by controls: 0 for no effect and ±100 for the full control effect; nearly all actives have a fitted effect of over 60% in size
Method in brief: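 This qHTS cytotoxicity screen treats human lymphoblastoid cells (LYMP1-003) with compounds for 40 hr and quantifies cellular ATP via luciferase luminescence.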

[7] = Cell Viability - LYMP2-009 (AID 968);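 note: 0% = DMSO alone and the full-kill end = tetraoctylammonium bromide at 92 µM; nearly all actives have a fitted effect of over 55% in size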
[8] = Cell Viability - LYMP2-011 (AID 969);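 note: 0% = DMSO only and full inhibition = 92 µM tetraoctylammonium bromide; nearly all actives have a fitted effect of over 60% in size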
Method in brief: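 Acute toxicity is scored as a concentration-dependent drop in intracellular ATP of a human lymphoblastoid line after 24 hr treatment. Values are AC50s modeled with the Hill equation.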

[9] = Cell Viability - LYMP2-019 (AID 973);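 note: 0% = DMSO alone and full effect = 92 µM tetraoctylammonium bromide; nearly all actives have a fitted effect of over 55% in size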
Method in brief: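 Cells plated at 2500/well and allowed 5 hr at 37 C before compound addition. After 24 hr incubation, CellTiter-Glo reagent was added, plates sat 30 min at room temperature, and luminescence was recorded.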

[10] = Cell Viability - LYMP2-002 (AID 977);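 note: compound exposure lasted 24 h at 37 °C; plate controls were DMSO only for no effect and 92 µM tetraoctylammonium bromide for full effect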
Method in brief: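 Cytotoxicity is scored as concentration-dependent loss of cellular ATP in a human lymphoblastoid line after 24 hr compound treatment at 37 C. AC50 is obtained by modelling concentration-response data with the Hill equation.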

[11] = Cell Viability - LYMP2-006 (AID 978); note: % is set by controls: 0 for no effect and ±100 for the full control effect; nearly all actives have a fitted effect of over 60% in size
Method in brief: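 Human lymphoblastoid cells, 2500 per well, were preincubated 5 hr at 37 C, then exposed to compounds for 24 hr at 37 C in complete medium. Viability was read as intracellular ATP by CellTiter-Glo luminescence; AC50 from Hill-equation fits of qHTS concentration-response data.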

[12] = Cell Viability - LYMP2-010 (AID 981); note: % is set by controls: 0 for no effect and ±100 for the full control effect; nearly all actives have a fitted effect of over 55% in size
Method in brief: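 Acute toxicity is scored as a concentration-dependent loss of cellular ATP in human lymphoblastoid cells after 24 hr compound exposure in complete medium. Tetraoctylammonium bromide is the positive control.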

[13] = Cell Viability - LYMP2-014 (AID 983);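 note: plate controls were DMSO only for no effect and 92 µM tetraoctylammonium bromide for full effect; nearly all actives have a fitted effect of over 50% in size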
Method in brief: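 Decrease in intracellular ATP after 24 hr treatment at 37 C, measured by luciferase luminescence, indicated cytotoxicity. Concentration-response data were fitted with the standard Hill equation to give AC50.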

[14] = Cell Viability - LYMP2-022 (AID 987);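 note: 0% = DMSO alone and full effect = tetraoctylammonium bromide at 92 µM; nearly all actives have a fitted effect of over 55% in size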
Method in brief: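 Acute toxicity in a human lymphoblastoid line is scored as decreased intracellular ATP after 24 hr compound treatment at 37 C. ATP is measured by CellTiter-Glo luminescence; curves are fitted with the Hill equation to give AC50.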

[15] = qHTS assay for environmental chemicals that activate the Aryl hydrocarbon Receptor (AhR) signaling pathway (AID 651777); conditions: 1A2-DRE human hepatoma cells, luciferase, 24 h; activation: active compounds read high; note: % of control where 0% means no effect; nearly all actives have a fitted effect of over 15% in size
Method in brief: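 Following a 24 hr incubation with test chemicals at 37 C and 5% CO2, 1A2-DRE human hepatoma cells received One-Glo reagent; after 30 min at room temperature, luciferase output reflected CYP1A2 induction via AhR.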

[16] = qHTS assay for cell viability of the p53RE-bla HCT-116 cell line (AID 743292)
Method in brief: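 After plating at 4,000 cells per well and a 5 h rest at 37 C, HCT-116 cells carrying p53RE-bla received test chemicals in DMSO. Sixteen hours later at 37 C, CellTiter-Glo was added and luminescence recorded following 30 min at room temperature.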

[17] = Cellular Toxicity (caspase-3) Jurkat (AID 655); conditions: Jurkat caspase-3 activation, luminescence; caspase-3 activation: at 92.2 µM (top of the series), DMSO = 0%, tamoxifen = 100%;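 note: cells exposed to compound for 16 h at 37 °C before reading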
Method in brief: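 Jurkat cells (5000/well) in complete medium were treated with compounds for 16 hr at 37 °C, then Caspase-Glo 3/7 luminescence was read after 20 min at room temperature. Data normalized to DMSO (basal) and 100 uM tamoxifen (100%); AC50 from Hill fit.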

[18] = MultiTox-Fluor Cytotoxicity Assay - LYMP1-001 - Dead Cells (AID 946);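 note: 0% = DMSO and 100% = tetraoctylammonium bromide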
Method in brief: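 Seed 2500 LYMP1-001 cells/well, incubate 5 hr at 37 C; add compound, 16 hr at 37 C; add MultiTox-Fluor reagent, 60 min RT; read dead-cell fluorescence Ex/Em=485/520. Normalize to DMSO and 15 uM tetraoctylammonium bromide.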

[19] = Cell Viability - LYMP2-020 (AID 986)
Method in brief: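 Acute cytotoxicity in a human lymphoblastoid line is scored as a concentration-dependent fall in cellular ATP after 24 hr at 37 C in complete medium. The positive control is tetraoctylammonium bromide, and potency is given as Hill-fit AC50.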

[20] = biological target: Peroxisome proliferator-activated receptor alpha (Homo sapiens) (UniProt Q07869); test: qHTS assay for small molecule agonists of the peroxisome proliferator-activated receptor alpha (PPARalpha) signaling pathway (AID 651778); conditions: PathHunter PPARalpha complementation, chemiluminescence, 6 h; active compounds read high; note: % of control where 0% means no effect
Sequence of Peroxisome proliferator-activated receptor alpha (Homo sapiens) (Q07869 whole entry, looked up): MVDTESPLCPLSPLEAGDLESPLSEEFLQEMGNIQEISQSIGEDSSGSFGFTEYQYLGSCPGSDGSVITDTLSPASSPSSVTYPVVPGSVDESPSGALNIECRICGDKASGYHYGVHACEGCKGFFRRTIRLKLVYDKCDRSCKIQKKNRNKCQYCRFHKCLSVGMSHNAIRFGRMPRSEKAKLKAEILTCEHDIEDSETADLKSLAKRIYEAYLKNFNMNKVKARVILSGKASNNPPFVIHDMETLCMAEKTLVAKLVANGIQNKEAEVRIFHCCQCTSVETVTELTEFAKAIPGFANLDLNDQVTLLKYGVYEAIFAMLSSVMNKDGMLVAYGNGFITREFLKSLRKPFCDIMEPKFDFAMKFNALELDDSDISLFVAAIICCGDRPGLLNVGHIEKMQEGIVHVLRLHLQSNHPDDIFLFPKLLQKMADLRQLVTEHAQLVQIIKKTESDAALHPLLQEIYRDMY
Method in brief: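 Chemiluminescence from complemented enzyme reported PPARalpha activation in cells after 6 hr of compound treatment at 37 C. The detection reagent was incubated for 60 min at room temperature, and compounds were scored as agonists.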

O=[N+]([O-])c1ccccc1-c1ccccc1
inactive: Potency [1] | outcome [2] | Potency [3] | outcome [4] | outcome [5] | Potency [6] | Potency [7] | Potency [8] | Potency [9] | Potency [10] | Potency [11] | Potency [12] | Potency [13] | Potency [14] | activation [15] -0.891% | Potency [16]

C=CC(=O)OCC(C)C
inactive: Potency [1] | outcome [2] | caspase-3 activation [17] 0.654% | Potency [3] | outcome [4] | outcome [18] | outcome [5] | Potency [6] | Potency [7] | Potency [10] | Potency [11] | Potency [12] | Potency [13] | Potency [19] | Potency [14] | activation [15] 0.0769% | max response [20] 3.76%

Oc1c(Cl)cccc1Cl
inactive: Potency [1] | outcome [2] | caspase-3 activation [17] 2.96% | Potency [3] | outcome [4] | outcome [18] | outcome [5] | Potency [6] | Potency [7] | Potency [8] | Potency [9] | Potency [11] | Potency [12] | Potency [13] | Potency [19] | activation [15] 0.939% | max response [20] -1.21% | Potency [16]

C/C=C/CC#N
inactive: Potency [1] | outcome [2] | caspase-3 activation [17] 0.734% | outcome [4] | outcome [18] | outcome [5] | Potency [6] | Potency [7] | Potency [8] | Potency [9] | Potency [10] | Potency [12] | Potency [13] | Potency [19] | Potency [14] | activation [15] -0.768% | max response [20] -3.98%

CCOC(=O)CBr
inactive: Potency [1] | outcome [2] | caspase-3 activation [17] 1.06% | Potency [3] | outcome [4] | outcome [5] | Potency [6] | Potency [8] | Potency [9] | Potency [10] | Potency [11] | Potency [12] | Potency [13] | Potency [19] | Potency [14] | activation [15] -0.43% | max response [20] -2.92% | Potency [16]

Cc1ccc(N)c(C)c1
inactive: Potency [1] | outcome [2] | Potency [3] | outcome [4] | outcome [18] | Potency [7] | Potency [8] | Potency [9] | Potency [11] | Potency [12] | Potency [13] | Potency [19] | Potency [14] | activation [15] -0.367% | Potency [16]

C=CC(=O)OC
inactive: Potency [1] | outcome [2] | caspase-3 activation [17] 0.227% | Potency [3] | outcome [4] | outcome [18] | outcome [5] | Potency [7] | Potency [8] | Potency [9] | Potency [10] | Potency [11] | Potency [12] | Potency [19] | Potency [14] | activation [15] 1.42% | max response [20] -1.74% | Potency [16]

CC(C)[C@]12CC(=O)[C@H](C)[C@H]1C2
inactive: Potency [1] | outcome [2] | Potency [3] | outcome [4] | outcome [18] | Potency [6] | Potency [7] | Potency [9] | Potency [10] | Potency [11] | Potency [13] | Potency [19] | Potency [14] | activation [15] -0.165% and 1.56% | max response [20] 5.79% and -0.343% | Potency [16]

Nc1ccc2ccccc2c1
inactive: Potency [1] | outcome [2] | Potency [3] | outcome [4] | outcome [18] | outcome [5] | Potency [6] | Potency [7] | Potency [8] | Potency [9] | Potency [10] | Potency [11] | Potency [12] | Potency [13] | Potency [19] | Potency [14] | max response [20] -2.41% | Potency [16]

CCCBr
inactive: Potency [1] | outcome [2] | caspase-3 activation [17] 0.185% | outcome [4] | outcome [18] | outcome [5] | Potency [6] | Potency [7] | Potency [8] | Potency [10] | Potency [11] | Potency [12] | Potency [13] | Potency [14] | activation [15] 0.665%

CC(C)(C)C(O)(CCc1ccc(Cl)cc1)Cn1cncn1 (centres undefined)
inactive: Potency [1] | outcome [2] | Potency [3] | outcome [4] | outcome [18] | Potency [7] | Potency [8] | Potency [10] | Potency [11] | Potency [12] | Potency [13] | Potency [19] | Potency [14] | activation [15] 0.583% and 1.83% | max response [20] -3.73% and 1.11% | Potency [16]

O=C(O)C(Cl)(Cl)Br
inactive: Potency [1] | outcome [2] | caspase-3 activation [17] 1.43% | Potency [3] | outcome [4] | outcome [18] | Potency [6] | Potency [7] | Potency [8] | Potency [9] | Potency [10] | Potency [11] | Potency [13] | Potency [19] | Potency [14] | activation [15] 0.0306% | max response [20] -5.37% | Potency [16]

CCCCCC[N+](=O)[O-]
inactive: Potency [1] | outcome [2] | caspase-3 activation [17] 0.0633% | Potency [3] | outcome [4] | outcome [18] | outcome [5] | Potency [8] | Potency [9] | Potency [10] | Potency [11] | Potency [12] | Potency [13] | Potency [19] | activation [15] 0.0869% | max response [20] 6.24% | Potency [16]

Oc1cccc(Cl)c1
inactive: Potency [1] | outcome [2] | caspase-3 activation [17] 0.0873% | Potency [3] | outcome [4] | outcome [18] | Potency [6] | Potency [7] | Potency [9] | Potency [10] | Potency [11] | Potency [12] | Potency [13] | activation [15] -0.063% | Potency [16]

OCC(Cl)CCl (centres undefined)
inactive: Potency [1] | outcome [2] | caspase-3 activation [17] 2.02% | Potency [3] | outcome [4] | outcome [18] | outcome [5] | Potency [6] | Potency [7] | Potency [8] | Potency [11] | Potency [12] | Potency [13] | Potency [19] | Potency [14] | activation [15] 1.02% | max response [20] 0.308% | Potency [16]

[O-][Cl+2]([O-])O
inactive: Potency [1] | outcome [2] | caspase-3 activation [17] -0.446% | Potency [3] | outcome [4] | outcome [18] | outcome [5] | Potency [6] | Potency [7] | Potency [8] | Potency [10] | Potency [12] | Potency [13] | Potency [19] | Potency [14] | activation [15] 0.0972% | max response [20] -2.92%
